Source: PubChem
HCV inhibitor – blocks hepatitis C virus. Huh7.5.1 HCVcc-Cre infection, luciferase reporter, 44 h. Potency, µM (doses to about 41.8 µM), for inactives: top-dose activity change, negative = inhibition, actives largely listed as inhibitors. 340,000 tested, 3.4% active. AID 651820; note: potency is the fitted concentration of half-maximal effect; % is set by controls: 0 for no effect and ±100 for the full control effect
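After 44 h co-culture of compound, cells and HCVcc-Cre (~0.5 moi), substrate is added for 15 min at room temperature and luciferase measured over 15 sec. Cells were seeded at 1,000/well and pre-cultured 4 h.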
AMA1-RON2 inh – AMA1-RON2 (P. falciparum) interaction inhibition | AlphaScreen AMA1-biotinylated RON2 peptide binding | AID 720542 | Potency, µM (titrated, usually from 58.2 µM), inactives show at the top dose activity change, negative = inhibition, most hits filed as inhibitors | 360,000 tested, 0.2% active;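 note: potency is the fitted concentration of half-maximal effect; 0% = vehicle wells and -100% = peptide control; nearly all actives have a fitted effect of over 45% in size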
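AMA1 (3D7) with his tag at 25 nM final met compounds first, then biotinylated RON2 peptide at 25 nM; detection used donor plus acceptor beads, 10 µg/mL apiece, read by AlphaScreen after 30 min at room temperature.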
Pf growth 48h – inhibits P. falciparum growth in the first generation, 48 h. P. falciparum luciferase growth in erythrocytes, 48 h. Potency, µM (top dose mostly 28.7 µM), for the others: at the highest dose activity change, negative = inhibition, usual class: inhibitors. 310,000 tested, 5.9% active; note: potency is the fitted concentration of half-maximal effect; % is set by controls: 0 for no effect and ±100 for the full control effect
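Growth was read as firefly luciferase luminescence after a 48 h, 37 C, 5% CO2 exposure of compounds to reporter-bearing P. falciparum cultures (0.1% parasitemia, 2% hematocrit final) in Albumax-supplemented RPMI 1640.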
CHX counter – counter-screen hit for Shiga toxin inhibitors, cycloheximide; cell reporter, cycloheximide protein synthesis inhibition counterscreen; max response, %; 300,000 tested, 12% active; in the data active = max response mostly above about 13%, no sharp cut-off; inactive = mostly below about 14%; note: read at 38.3 µM for the half of the compounds with a filed dose; 0% is about no effect
Pf growth 96h – P. falciparum growth inhibition at 96 hours | P. falciparum luciferase reporter growth, 96 h | Potency, µM (titrated, usually from 28.7 µM), inactives show at the highest dose activity change, negative = inhibition, usual class: inhibitors | 320,000 tested, 6.9% active | AID 504834; note: potency is the fitted concentration of half-maximal effect; % is set by controls: 0 for no effect and ±100 for the full control effect
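Two parasite generations (96 h, 37 C, 5% CO2) of compound exposure in infected erythrocytes (0.05% parasitemia, 2% hematocrit). Luciferase-reporter P. falciparum; decreased luminescence indicates inhibited growth, aimed at apicoplast-acting delayed death.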
Shiga inhibitor – Shiga toxin inhibition | Vero cells, Shiga toxin protein synthesis inhibition reporter | inhibition, % at 38.7 µM | 290,000 tested, 9.2% active | AID 2315; in the data active = inhibition mostly above about 28%, no sharp cut-off; inactive = mostly below about 43%; note: 0% is about no effect
Active calls of the source: *; i = inactive; ? = inconclusive; . = not tested or not shown; [ ] = dose if it differs, or a comment. Sampled rows, rich in hits. Any-hit rate of the full collection: about 21%. Unless noted, calls come from the whole dose curve; as a rule, active = well fitted curve in the direction sought with a large enough effect; inconclusive = small, poorly fitted or top-dose-only effect, or another doubt; inactive = no such curve, though single readings can be large; an effect the other way counts as inactive or inconclusive.

SMILES | HCV inhibitor | AMA1-RON2 inh | Pf growth 48h | CHX counter | Pf growth 96h | Shiga inhibitor
O=C(CSc1nnc(-c2ccco2)o1)c1ccccc1 | 10% | 16% | ? | 33* | ? | 66
CCc1ccc(C(=O)Nc2ccc(OC)c(S(=O)(=O)N3CCCCC3)c2)cc1 | 4.5µM* | 0% | ? | . | ? | .
CCOc1ccc(-c2cn3ccccc3n2)cc1 | -6% | 0% | -2% | 6 | -6% | 37
O=C(COC(=O)c1ccccc1Nc1ccc(SC(F)F)cc1)NC1CC1 | -29% | 12% | ? | 73* | 0% | 75*
Cc1nc(S(=O)(=O)Nc2ccc3c(c2)OCCO3)cn1C | 2% | 11% | 14% | -1 | 12% | 15
Cc1ccc(-n2nc3c(=O)n(CCCC(=O)N4CCC(C(N)=O)CC4)nc(C)c3c2C)cc1 | -10% | 7% | 10µM* | 7 | ? | -4
O=C(NNc1c(Cl)cccc1Cl)c1ccno1 | 1% | 5% | 9% | -1 | 18% | 6
COC(=O)C1CCN(C(=O)/C=C/c2ccc(OC)cc2)CC1 | 15% | -16% | 166% | 49* | . | 93
Cc1ccc(C)c(-c2cc(C(=O)N/N=C/c3cccnc3)c3ccccc3n2)c1 | -5% | 16% | ? | -2 | 4.7µM* | -24
O=C(O)CSCC(=O)N1CCCN(c2ccc(C(F)(F)F)cn2)CC1 | 20% | -4% | -1% | -5 | 1% | -8
Cc1cccn2c(CN3CCNC(=O)CC3)c(C(=O)N(C)CCc3ccccc3)nc12 | -3% | -6% | 10% | -3 | 1.9µM* | -7
Cc1ncc([N+](=O)[O-])n1S(=O)(=O)c1ccc2c(c1)OCCO2 | 6% | -19% | . | . | . | .
CCCC[C@@H]1Cc2[nH][nH]c(=O)c2[C@H](c2ccc3ccccc3c2)O1 | . | 89% | . | . | . | .
O=S1(=O)N=C(c2ccccc2)C=C(c2ccccc2)N1 | 6% | -1% | . | . | . | .
Cc1cc(C(=O)COc2ccc(-c3nnco3)cc2)c(C)n1Cc1ccccc1 | ? | 2% | ? | 17* | ? | 21
CCOC(=O)N1CCN(CC(=O)Nc2nccs2)CC1 | . | 7% | . | . | . | .
CC(=O)c1ccc(NC(=O)C2(c3ccccc3)CCOCC2)cc1 | 11% | -6% | 58% | 37* | 101% | 112*
Cc1coc2c(C)c3oc(=O)c(CCC(=O)NCCCN4CCOCC4)c(C)c3cc12 | ? | -5% | ? | -3 | ? | -11
O=C(NCCc1ccccn1)c1ccc(OC2CCN(CCc3ccccc3)CC2)cc1 | -19% | 128% | 45% | 42* | 8% | 65*
C=C1[C@H]2O[C@H]2[C@@H](OC(C)=O)[C@@]2(C)[C@@H](OC(C)=O)C[C@@H](OC(C)=O)[C@@](C)(O)[C@@H]2[C@@H](OC(C)=O)[C@@]2(O)[C@@H](C)C(=O)O[C@H]2[C@H]1Cl | -13%[8.37 µM] | -1% | . | . | . | .
CCCC(=O)c1cc2c(cc1NC(=O)c1cccs1)OCCO2 | 0% | 5% | 20% | -5 | ? | -7
CC(C)(C)OC(=O)C[C@H]1C/C=C\C[C@@H](CC(=O)NCCO)C(=O)N[C@H](C(C)(C)C)COC1=O | 5% | 0% | . | . | . | .
COc1cc(S(=O)(=O)N(Cc2ccc(C)cc2)C2CCCCC2)ccc1-n1cnnn1 | -13% | -2% | 5.9µM* | 9 | . | -4
Nc1ccccc1Sc1c[nH]c2ccccc12 | -24% | -15% | 6% | 7 | ? | 16
O=S(=O)(/C=C/c1ccccc1)Oc1ccccc1 | ? | 32% | . | 28* | 3.3µM* | 21
SMILES | HCV inhibitor | AMA1-RON2 inh | Pf growth 48h | CHX counter | Pf growth 96h | Shiga inhibitor
c1ccc(SCc2nc(-c3ccncc3)n[nH]2)nc1 | -4% | 11% | 85% | 16 | 32% | 46*
Cc1nnc(SCC(=O)Nc2cc(S(=O)(=O)N3CCOCC3)ccc2C)s1 | 10% | -21% | -5% | . | 12% | .
O=C(Nc1ccc2c(c1)OCO2)C1CCN(C(=O)c2ccc(Br)cc2)CC1 | 1% | 0% | 1%[5.75 µM] | 13 | ? | 66
COc1ccccc1NS(=O)(=O)c1cc(NC(=O)c2ccc(Cl)nc2)ccc1Cl | 7.1µM* | 2% | 1.7µM* | -2 | 3.3µM* | 25
c1cnc(Sc2ccc3nnnn3n2)nc1 | 11% | 2% | -3% | 6 | 90% | 20
COc1ccc(C2COc3cc(O)ccc3C2)c(OC)c1O (centres undefined) | 11% | ? | . | . | . | .
COc1cccc(NC(=O)c2ccc3c(c2)OCCO3)c1 | -14% | 3% | 167% | 15 | ? | 23
CC(C)C(c1nnnn1CCc1ccccc1)N1CCC(C(N)=O)CC1 (centres undefined) | 5% | -5% | 12% | -3 | 28% | -6
C#CCNC(=O)C1=C[C@H](c2ccc(C(F)(F)F)cc2)C[C@H](OCCCCO)O1 | ? | -4% | ? | 8.6* | ? | 42
NC(N)=Nc1nc2cc([N+](=O)[O-])ccc2o1 | -8% | 14% | 10% | 15* | 39% | 27
O=C(NC1CCSc2ccccc21)c1ccccc1F (centres undefined) | -9% | 0% | 23% | 31* | 29% | 54*
Cc1cc(/C=C2\C(=O)NC(=O)N(Cc3ccccc3Cl)C2=O)c(C)n1-c1ccc(C(=O)O)cc1 | 18% | -3% | 7% | -3 | 1.9µM* | 3
CCNC(=O)NC(=O)COC(=O)c1ccccc1SCC(=O)NC(=O)NCC | 4% | -2% | 13% | 63* | ? | 68
COc1ccc(NC(=O)CN(C)C(=O)c2cccc(S(=O)(=O)N3CCCc4ccccc43)c2)cc1 | ? | -15% | 13µM* | . | ? | .
COC(=O)C[C@H]1c2cc(C(F)(F)F)ccc2S(=O)(=O)N1Cc1ccccc1OC | -16% | 7% | . | . | . | .
Cc1c(Cl)cccc1N=c1c([N+](=O)[O-])nn(-c2ccccc2)n1O | ? | -11% | . | -4 | ? | -10
COc1ccc(C2CC(c3cccs3)=NN2S(=O)(=O)c2ccc(C)cc2)cc1 (centres undefined) | -25% | -26% | . | . | . | .
COc1ccc(C(=O)Nc2ccccc2C(=O)NC(Cc2ccc(O)cc2)C(=O)NNC(=O)c2ccccc2Cl)cc1 (centres undefined) | ? | 86% | 5.2µM* | 12* | 32% | 4
CC(=O)Nc1ccc(-c2ccnc3c2CC(C(=O)NCCC(F)(F)F)O3)cc1 (centres undefined) | . | 12% | . | . | . | .
Cc1ccc(OCC(=O)Nc2cccc(S(=O)(=O)N3CCCCC3)c2)c([N+](=O)[O-])n1 | ? | -2% | -23% | -3 | ? | -2
C/C(=N/NC(=O)c1cccs1)c1cccc(NC(=O)C2CC2)c1 | ? | -11% | 31% | 38* | ? | 95*
O=S(=O)(c1ccc(N2CCN(c3ccc(F)cc3)CC2)cc1)N1CCCC1 | 7% | -5% | -1% | -3 | -9% | -12
CC1CCCC(NC(=O)c2cccc(S(=O)(=O)N3CCCCC3)c2)C1C (centres undefined) | -9% | 1% | ? | -4 | ? | -4
CCOc1cc(/C=C/c2ccc3cccc([N+](=O)[O-])c3n2)cc(Cl)c1O | ? | -23% | 9.3µM* | 11* | ? | 22
